{"source": "the supplement of paper PMC6411743", "experiment_in_all_cases": "NP40-soluble protein abundance relative to vehicle (solubility fold change) (ratio); higher = more soluble protein in presence of AMP-PNP", "key": {"UniProt Q58A45|Q58A45-3": {"target": "T1, UniProt Q58A45|Q58A45-3", "T1 sequence (whole entry)": "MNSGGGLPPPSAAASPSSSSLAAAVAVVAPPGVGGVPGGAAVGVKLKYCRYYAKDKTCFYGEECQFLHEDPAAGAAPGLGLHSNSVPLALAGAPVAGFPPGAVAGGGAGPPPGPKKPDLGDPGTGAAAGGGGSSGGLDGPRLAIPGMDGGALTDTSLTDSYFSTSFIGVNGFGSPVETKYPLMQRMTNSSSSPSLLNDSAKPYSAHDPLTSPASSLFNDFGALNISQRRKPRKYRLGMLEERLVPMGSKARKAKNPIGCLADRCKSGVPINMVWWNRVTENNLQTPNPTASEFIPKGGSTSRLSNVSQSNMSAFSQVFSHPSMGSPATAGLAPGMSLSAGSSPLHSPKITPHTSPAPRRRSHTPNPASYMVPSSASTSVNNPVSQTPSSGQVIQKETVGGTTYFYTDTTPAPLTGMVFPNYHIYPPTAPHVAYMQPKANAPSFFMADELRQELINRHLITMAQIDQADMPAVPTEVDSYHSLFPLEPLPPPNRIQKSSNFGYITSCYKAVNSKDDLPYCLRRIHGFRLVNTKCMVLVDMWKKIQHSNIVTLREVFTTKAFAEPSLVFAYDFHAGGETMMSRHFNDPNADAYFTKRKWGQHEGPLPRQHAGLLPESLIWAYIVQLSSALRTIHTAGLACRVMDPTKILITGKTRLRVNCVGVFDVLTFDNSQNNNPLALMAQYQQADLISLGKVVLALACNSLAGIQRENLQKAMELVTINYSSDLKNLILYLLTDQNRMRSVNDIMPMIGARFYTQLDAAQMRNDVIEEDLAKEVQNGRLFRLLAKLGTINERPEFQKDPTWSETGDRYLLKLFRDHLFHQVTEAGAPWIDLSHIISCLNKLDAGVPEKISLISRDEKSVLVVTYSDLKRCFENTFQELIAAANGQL", "in_short": "(§1)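 Across three independent experiments, values are fold changes against the detergent-processed vehicle for each replicate, based on vsn-normalised intensities. The samples were Jurkat crude lysate treated with eight concentrations (0.1 to 10 mM) for 10 min at room temperature and then 3 min at 37 °C. Lysate was solubilised with 0.8% NP40 and benzonase, ultracentrifuged, and the supernatant analysed by TMT-labelled LC-MS/MS.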"}, "UniProt Q5SGD2|Q5SGD2-3": {"target": "T2, UniProt Q5SGD2|Q5SGD2-3", "T2 sequence (whole entry)": "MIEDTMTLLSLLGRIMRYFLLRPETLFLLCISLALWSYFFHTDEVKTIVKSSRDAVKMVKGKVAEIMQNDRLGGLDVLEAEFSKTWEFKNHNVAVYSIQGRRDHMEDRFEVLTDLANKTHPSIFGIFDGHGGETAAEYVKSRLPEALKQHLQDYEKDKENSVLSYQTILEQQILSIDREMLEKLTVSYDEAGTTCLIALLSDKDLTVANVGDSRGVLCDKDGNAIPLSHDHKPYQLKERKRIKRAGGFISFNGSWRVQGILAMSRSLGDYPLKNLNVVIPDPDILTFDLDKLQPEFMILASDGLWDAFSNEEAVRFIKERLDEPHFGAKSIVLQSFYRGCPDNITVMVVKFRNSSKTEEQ", "in_short": "as §1"}, "[1]": {"target": "T3, UniProt Q6PJT7-2|Q6PJT7-3|Q6PJT7-5|Q6PJT7-9|Q6PJT7", "T3 sequence (whole entry)": "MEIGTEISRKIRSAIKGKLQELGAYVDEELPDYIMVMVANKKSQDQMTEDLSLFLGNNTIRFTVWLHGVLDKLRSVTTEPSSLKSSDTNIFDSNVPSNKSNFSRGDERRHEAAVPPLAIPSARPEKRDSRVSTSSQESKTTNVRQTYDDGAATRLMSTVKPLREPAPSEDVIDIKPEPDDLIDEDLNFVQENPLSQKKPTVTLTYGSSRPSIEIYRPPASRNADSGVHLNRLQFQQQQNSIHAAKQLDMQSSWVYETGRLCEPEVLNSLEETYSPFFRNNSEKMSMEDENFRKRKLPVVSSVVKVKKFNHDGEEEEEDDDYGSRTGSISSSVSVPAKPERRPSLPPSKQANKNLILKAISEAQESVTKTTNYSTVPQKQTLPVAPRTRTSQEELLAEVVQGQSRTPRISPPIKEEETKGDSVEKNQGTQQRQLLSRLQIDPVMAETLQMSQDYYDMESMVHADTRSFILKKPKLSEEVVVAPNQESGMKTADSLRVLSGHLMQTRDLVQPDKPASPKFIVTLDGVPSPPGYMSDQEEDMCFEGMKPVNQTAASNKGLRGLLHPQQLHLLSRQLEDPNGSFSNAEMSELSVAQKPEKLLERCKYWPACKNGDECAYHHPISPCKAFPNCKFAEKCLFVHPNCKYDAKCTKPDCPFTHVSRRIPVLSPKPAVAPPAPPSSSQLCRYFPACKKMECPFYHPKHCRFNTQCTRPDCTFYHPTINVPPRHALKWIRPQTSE", "in_short": "as §1"}, "UniProt Q8N0Z3": {"target": "T4, UniProt Q8N0Z3", "T4 sequence (whole entry)": "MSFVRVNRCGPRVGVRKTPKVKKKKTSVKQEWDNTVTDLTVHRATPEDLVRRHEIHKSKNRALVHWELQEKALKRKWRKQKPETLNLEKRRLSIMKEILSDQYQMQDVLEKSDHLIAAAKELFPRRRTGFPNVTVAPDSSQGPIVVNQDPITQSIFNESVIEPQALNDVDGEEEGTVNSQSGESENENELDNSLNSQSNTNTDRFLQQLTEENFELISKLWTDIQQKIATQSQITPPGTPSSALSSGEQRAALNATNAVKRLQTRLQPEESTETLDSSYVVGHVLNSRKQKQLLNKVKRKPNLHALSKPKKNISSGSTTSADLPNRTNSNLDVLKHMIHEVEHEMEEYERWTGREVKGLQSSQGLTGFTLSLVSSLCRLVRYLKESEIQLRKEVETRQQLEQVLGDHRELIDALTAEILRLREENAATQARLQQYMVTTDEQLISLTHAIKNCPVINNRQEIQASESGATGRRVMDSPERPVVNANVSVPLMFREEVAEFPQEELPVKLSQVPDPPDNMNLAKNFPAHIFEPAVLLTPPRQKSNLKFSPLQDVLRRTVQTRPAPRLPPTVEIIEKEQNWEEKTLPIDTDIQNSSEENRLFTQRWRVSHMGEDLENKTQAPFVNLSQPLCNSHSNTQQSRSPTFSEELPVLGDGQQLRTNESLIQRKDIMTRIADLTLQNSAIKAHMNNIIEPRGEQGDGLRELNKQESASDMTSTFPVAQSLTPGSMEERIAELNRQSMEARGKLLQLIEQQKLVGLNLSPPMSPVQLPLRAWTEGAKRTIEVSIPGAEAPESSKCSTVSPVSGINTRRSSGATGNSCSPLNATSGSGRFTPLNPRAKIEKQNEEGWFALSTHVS", "in_short": "as §1"}, "[2]": {"target": "T5, UniProt Q92581-2|Q92581-3|Q92581", "T5 sequence (whole entry)": "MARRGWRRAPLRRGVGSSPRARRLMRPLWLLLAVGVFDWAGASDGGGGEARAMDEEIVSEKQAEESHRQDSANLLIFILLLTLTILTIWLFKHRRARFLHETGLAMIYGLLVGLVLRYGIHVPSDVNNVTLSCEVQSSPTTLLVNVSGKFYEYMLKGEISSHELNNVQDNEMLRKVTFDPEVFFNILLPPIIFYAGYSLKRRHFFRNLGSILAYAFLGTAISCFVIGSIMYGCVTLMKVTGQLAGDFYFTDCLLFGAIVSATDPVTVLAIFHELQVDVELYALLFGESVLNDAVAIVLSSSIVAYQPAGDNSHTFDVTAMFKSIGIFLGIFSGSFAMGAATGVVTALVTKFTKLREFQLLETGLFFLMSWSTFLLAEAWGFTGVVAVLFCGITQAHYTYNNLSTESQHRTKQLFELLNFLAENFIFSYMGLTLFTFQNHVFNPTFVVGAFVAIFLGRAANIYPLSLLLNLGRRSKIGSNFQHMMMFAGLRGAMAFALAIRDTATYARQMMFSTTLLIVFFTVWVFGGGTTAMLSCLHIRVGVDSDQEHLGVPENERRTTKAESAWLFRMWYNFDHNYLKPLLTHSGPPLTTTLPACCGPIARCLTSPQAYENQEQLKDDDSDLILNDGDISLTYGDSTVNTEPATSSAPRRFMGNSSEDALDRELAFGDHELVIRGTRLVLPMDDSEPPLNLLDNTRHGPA", "in_short": "as §1"}}, "note": "± gives the standard deviation of the averaged measurements. Of roughly 6,200 targets only a part is listed; those with the largest changes were picked by preference."}
{"smiles": "Nc1ncnc2c1ncn2[C@@H]1O[C@H](COP(=O)(O)OP(=O)(O)NP(=O)(O)O)[C@@H](O)[C@H]1O", "note": "[adenylyl imidodiphosphate]", "values": [{"measurement": "NP40-soluble protein abundance", "setting": "UniProt Q58A45|Q58A45-3; concentration: 1mM", "result": "1.032 ± 0.0089"}, {"measurement": "NP40-soluble protein abundance", "setting": "UniProt Q58A45|Q58A45-3; concentration: 2mM", "result": "1.02 ± 0.024"}, {"measurement": "NP40-soluble protein abundance", "setting": "UniProt Q58A45|Q58A45-3; concentration: 4mM", "result": "1.02 ± 0.03"}, {"measurement": "NP40-soluble protein abundance", "setting": "UniProt Q58A45|Q58A45-3; concentration: 6mM", "result": "0.999 ± 0.026"}, {"measurement": "NP40-soluble protein abundance", "setting": "UniProt Q58A45|Q58A45-3; concentration: 8mM", "result": "1.03 ± 0.022"}, {"measurement": "NP40-soluble protein abundance", "setting": "UniProt Q58A45|Q58A45-3; concentration: 10mM", "result": "1.01 ± 0.022"}, {"measurement": "NP40-soluble protein abundance", "setting": "UniProt Q5SGD2|Q5SGD2-3; concentration: 1mM", "result": "1.02 ± 0.029"}, {"measurement": "NP40-soluble protein abundance", "setting": "UniProt Q5SGD2|Q5SGD2-3; concentration: 2mM", "result": "1.03 ± 0.049"}, {"measurement": "NP40-soluble protein abundance", "setting": "UniProt Q5SGD2|Q5SGD2-3; concentration: 4mM", "result": "1 ± 0.019"}, {"measurement": "NP40-soluble protein abundance", "setting": "UniProt Q5SGD2|Q5SGD2-3; concentration: 6mM", "result": "1 ± 0.016"}, {"measurement": "NP40-soluble protein abundance", "setting": "UniProt Q5SGD2|Q5SGD2-3; concentration: 8mM", "result": "1.02 ± 0.06"}, {"measurement": "NP40-soluble protein abundance", "setting": "UniProt Q5SGD2|Q5SGD2-3; concentration: 10mM", "result": "1.006 ± 0.0075"}, {"measurement": "NP40-soluble protein abundance", "setting": "[1]; concentration: 1mM", "result": "1.04 ± 0.018"}, {"measurement": "NP40-soluble protein abundance", "setting": "[1]; concentration: 2mM", "result": "1.17 ± 0.082"}, {"measurement": "NP40-soluble protein abundance", "setting": "[1]; concentration: 4mM", "result": "1.2 ± 0.061"}, {"measurement": "NP40-soluble protein abundance", "setting": "[1]; concentration: 6mM", "result": "1.28 ± 0.14"}, {"measurement": "NP40-soluble protein abundance", "setting": "[1]; concentration: 8mM", "result": "1.29 ± 0.15"}, {"measurement": "NP40-soluble protein abundance", "setting": "[1]; concentration: 10mM", "result": "1.33 ± 0.13"}, {"measurement": "NP40-soluble protein abundance", "setting": "UniProt Q8N0Z3; concentration: 1mM", "result": "0.943 ± 0.051"}, {"measurement": "NP40-soluble protein abundance", "setting": "UniProt Q8N0Z3; concentration: 2mM", "result": "0.976 ± 0.024"}, {"measurement": "NP40-soluble protein abundance", "setting": "UniProt Q8N0Z3; concentration: 4mM", "result": "0.959 ± 0.03"}, {"measurement": "NP40-soluble protein abundance", "setting": "UniProt Q8N0Z3; concentration: 6mM", "result": "0.955 ± 0.027"}, {"measurement": "NP40-soluble protein abundance", "setting": "UniProt Q8N0Z3; concentration: 8mM", "result": "0.957 ± 0.026"}, {"measurement": "NP40-soluble protein abundance", "setting": "UniProt Q8N0Z3; concentration: 10mM", "result": "0.964 ± 0.02"}, {"measurement": "NP40-soluble protein abundance", "setting": "[2]; concentration: 1mM", "result": "0.999 ± 0.012"}, {"measurement": "NP40-soluble protein abundance", "setting": "[2]; concentration: 2mM", "result": "0.9876 ± 0.0034"}, {"measurement": "NP40-soluble protein abundance", "setting": "[2]; concentration: 4mM", "result": "0.957 ± 0.028"}, {"measurement": "NP40-soluble protein abundance", "setting": "[2]; concentration: 6mM", "result": "0.9812 ± 0.0025"}, {"measurement": "NP40-soluble protein abundance", "setting": "[2]; concentration: 8mM", "result": "0.979 ± 0.025"}, {"measurement": "NP40-soluble protein abundance", "setting": "[2]; concentration: 10mM", "result": "0.96 ± 0.026"}]}
